Compound activity: PubChem, National Center for Advancing Translational Sciences (NCATS)
The list is not random: actives were taken first. Their share in the collection is about 2.4%.
Cruzain noTriton: inhibitors of Trypanosoma cruzi cruzain without detergent; P25779; purified cruzain, Z-FR-AMC fluorescence, no detergent; Potency, µM, inactives show max response, negative = inhibition, usual class: inhibitors; actives 2.3% (n = 200,000);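 note: plate controls were enzyme without inhibitor for no effect and buffer without enzyme for full effect; nearly all actives have a fitted effect of over 40% in size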
Target sequence (P25779 123-467 limits assumed): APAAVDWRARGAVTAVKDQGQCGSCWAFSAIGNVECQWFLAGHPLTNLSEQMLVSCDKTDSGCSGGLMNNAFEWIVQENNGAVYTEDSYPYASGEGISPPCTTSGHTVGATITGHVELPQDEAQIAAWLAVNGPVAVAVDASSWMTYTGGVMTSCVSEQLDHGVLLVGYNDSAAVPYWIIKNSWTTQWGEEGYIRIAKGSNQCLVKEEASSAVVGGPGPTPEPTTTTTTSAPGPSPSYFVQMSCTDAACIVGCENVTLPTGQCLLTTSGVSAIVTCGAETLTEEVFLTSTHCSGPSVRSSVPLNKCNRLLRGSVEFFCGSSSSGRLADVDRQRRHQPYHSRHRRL
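Purified cruzain at 1.5 nM, pre-incubated 15 min with compound at room temperature in 100 mM sodium acetate pH 5.5, 5 mM DTT, 0.00005% Triton X-100. Reaction started with 2 uM Z-FR-AMC; AMC fluorescence increase over 60 s gives rate.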
Cruzain Triton: cruzain (T. cruzi) inhibition with detergent; Potency, µM, for inactives: max response, negative = inhibition, most hits filed as inhibitors; purified cruzain, Z-FR-AMC fluorescence, 0.01% Triton; P25779; actives 0.43% (n = 200,000);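 note: plate controls were neutral wells for no effect and buffer without enzyme for full effect; nearly all actives have a fitted effect of over 40% in size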
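Purified cruzain (1.5 nM final) was preincubated with compounds for 15 min at room temperature in 100 mM sodium acetate pH 5.5, 5 mM DTT, 0.01% Triton X-100. Reaction started with 2 uM Z-FR-AMC; AMC fluorescence change over 60 s gave activity.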
* = called active by the depositor; ? = inconclusive; ! = not active in a repeat. Calls come from the whole dose curve; as a rule, active = well fitted curve in the direction sought with a large enough effect; inconclusive = small, poorly fitted or top-dose-only effect, or another doubt; inactive = no such curve, though single readings can be large; an effect the other way counts as inactive or inconclusive. Potency is the fitted concentration of half-maximal effect.

SMILES | Cruzain noTriton | Cruzain Triton
Cc1ccc(C)c(NC(=O)C(C)n2c(=O)cc(C(F)(F)F)c3c(C)nn(C)c32)c1 (stereo not given) | -7% | 0%
COc1cc(-c2ccc(NC(=O)c3ccc(C)cc3)c(OC)c2)ccc1NC(=O)c1ccc(C)cc1 | -30% | -1%
COC(=O)CN(C#N)c1nc(NC(C)C)nc(OC)n1 | 20µM* | 22µM*
CC(Oc1ccccc1)C(=O)Nc1ccc(OCc2cc(=O)n3ccsc3n2)cc1 (stereo not given) | -1% | -5%
CC(C)OC(=O)CSc1nc2c(c(C3CC=CCC3)c1C#N)CCC2 (stereo not given) | 3% | 1%
NC(N)=Nc1nc(CSCC/C(N)=N\S(N)(=O)=O)cs1 | 13µM* | 25µM*
COc1cc(NS(=O)(=O)c2ccc(NC(=S)NC(=O)c3cccs3)cc2)nc(OC)n1 | -3% | -11%
Cc1cc(NC(=O)c2ccc3c(c2)C(=O)N(C2CCCCC2)C3=O)no1 | 6.3µM* | 6%
CCCCOc1ccc(CNn2c(C)nc3ccccc3c2=O)cc1 | ? | -8%
CCN1CCN(C(=O)CCc2ccc(S(=O)(=O)NCCc3ccccc3)cc2)CC1 | -6% | -1%
CCOC(=O)C1(CC)NC(c2ccco2)C2C(=O)N(c3ccc(C)cc3)C(=O)C21 (stereo not given) | 11% | 2%
COc1cccc(-c2csc(-c3c(N)c(C(=O)c4ccc5c(c4)OCO5)n4ccccc34)n2)c1 | 3.2µM* | -2%
Cc1cc(-c2ccccc2)n2nc(C)c(C#N)c2n1 | 11% | 2%
Cc1cccc(NC(=O)c2cc(S(=O)(=O)N3CCN(c4ccccc4F)CC3)ccc2F)c1C | -2% | 1%
O=C(Nc1nc(-c2cccc(Br)c2)cs1)Oc1ccccc1 | ? | 1%
Cc1ccc(Sc2nc(C)cc(C)c2S(C)(=O)=O)cc1 | -1% | -4%
N#C/C(=C/c1ccc(Oc2ccc([N+](=O)[O-])cn2)cc1)C(=O)N1CCOCC1 | ? | -5%
O=S(=O)(c1ccc(Cl)cc1)c1nc(-c2ccccc2F)oc1NCc1ccccc1 | -10% | -2%
CCOn1c(=O)c(-c2cccc([N+](=O)[O-])c2)[n+]([O-])c2ccccc21 | -12% | -1%
COc1ccc(S(=O)(=O)c2c(Nc3c(C)cccc3C)sc(C(=O)c3ccc4c(c3)OCO4)c2N)cc1 | 7.9µM* | -3%
Cc1ccc(-c2cc(C(=O)Nc3cc(C)ccc3C)[nH]n2)c(O)c1 | 13µM* | -1%
CC[C@@H]1C(c2ccc(F)cc2)=NN(c2ccc(Br)cc2)[C@H]1C(=O)N1CCOC1=O | ? | -6%
O=C(Nc1ccc2nc(-c3ccccc3)[nH]c2c1)c1cccs1 | -9% | -10%
Cc1ccc(-c2csc(N(CC3CCCO3)C(=O)c3ccco3)n2)cc1 (stereo not given) | 11% | -7%
Cc1ccc(-c2cc(C(=O)Nc3cnn(C45CC6CC(CC(C6)C4)C5)c3)no2)cc1 | 13µM* | 5%
SMILES | Cruzain noTriton | Cruzain Triton
Cc1cc(-c2csc(N)n2)c(C)n1-c1ccc(Cl)c(Cl)c1 | 13µM* | -8%
CCOC(=O)/C=c1\s/c(=C\c2ccc(C(F)(F)F)cc2)c(=O)n1CC(=O)NCc1ccco1 | ? | -4%
Cc1cc(NC(=O)CCc2nc3cccnc3n2-c2ccccc2)ccc1Br | 12% | -5%
COc1ccc(C(C(=O)NC2CCCC2)N(C(=O)c2ccoc2C)c2ccccc2)cc1 (stereo not given) | -7% | -2%
Cc1cc(N)n2nc(-c3ccccc3)cc2n1 | 1% | -4%
CCCn1c(C)cc(-c2csc(N)n2)c1C | ? | -8%
O=C(Nc1cccc(C(=O)N2CCN(c3ccc(Cl)cc3)CC2)c1)c1nsc2ccccc12 | 20µM* | 0%
CCOC(=O)c1sc(NC(=O)/C=C/c2c(F)cccc2Cl)nc1C | 13µM* | -8%
CCOc1ccc(-n2c(SCC(=O)Nc3ccc(OC)cc3)nc3c(c2=O)SCC3)cc1 | -5% | -1%
CCOC(=O)Cc1csc(N/N=C/c2ccccc2)n1 | 1% | -7%
COc1ccc(C(CC(=O)O)NC(=O)C2CCCCC2)cc1 (stereo not given) | -6% | 3%
C/C(N)=C(/C#N)C(=O)CSc1nc2ccccc2c(=O)n1-c1ccccc1C | 2% | -9%
CCOC(=O)c1sc(NC(=O)c2ccc(CC)s2)nc1C | 16µM* | 4%
COc1ccc(CCCc2nnc(SCC(=O)Nc3ccccc3F)o2)cc1C | -12% | -8%
CCOC(=O)CN(C(=O)Cn1nnc2ccccc21)C(C(=O)NCCOC)c1ccccc1 (stereo not given) | 6% | 5%
CCOc1ccccc1N1C(=O)CC(N(O)c2ccccc2)C1=O (stereo not given) | -5% | -1%
NC(N)=Nc1nc(CSCC/C(N)=N/S(N)(=O)=O)cs1 | 10µM*! | -14%
COc1ccc(NC(=O)c2sc3nc4c(cc3c2N)CN(C(C)C)CC4)c(OC)c1 | -3% | -9%
COc1ccc(Cn2c(SCC(=O)N(C)Cc3ccccc3)nc3ccccc32)cc1 | 11% | -4%
CC(C)COc1ccc(-c2nn(-c3ccccc3)cc2C(=O)Nc2nccs2)cc1 | 10µM* | -2%
COc1ccccc1NC(=O)C1CCN(S(=O)(=O)c2ccc3[nH]c4c(c3c2)CCCCC4)CC1 | 20µM* | -3%
COc1ccc(CNC(=O)CSc2nc(-c3ccccc3)cc(-c3cccs3)c2C#N)cc1 | 10µM* | 4%
O=C(Nc1nnc(C2CCCCC2)s1)c1ccc(Br)s1 | 25µM* | -2%
O=C(c1cccs1)N(Cc1nc2sc3c(c2c(=O)[nH]1)CCCC3)C1CCCC1 | -23% | -9%
CCOc1ccc(-n2c(=S)sc3c(=O)[nH]c(SCC(=O)NCC4CCCO4)nc32)cc1 (stereo not given) | 13% | -14%
SMILES | Cruzain noTriton | Cruzain Triton
O=C(/C(=C(\[O-])c1ccccc1)[n+]1ccc2ccccc2c1)c1ccc(Cl)cc1 | 25µM* | 0%
Cc1cccn2c(=O)c(/C=N/O)c(N3CCCC3)nc12 | -1% | -1%
Cc1cccn2c(=O)c3cc(C(=O)NCC4CCCO4)c(=N)n(CCN4CCOCC4)c3nc12 (stereo not given) | -1% | -16%
Cc1cc(-c2csc(N)n2)c(C)n1CCc1ccccc1 | 4µM* | -4%
N=C(N)SCCSC(=N)N | 1% | 3%
CC1=C(C(=O)Nc2ccccn2)C(c2ccc(N(C)C)cc2)n2ncnc2N1 (stereo not given) | 1% | 1%
CCOc1ccc(/C=C/c2nc(C#N)c(NCCCN(C)C)o2)cc1 | ? | -16%
N#Cc1nc(COc2ccc(-c3ccccc3)cc2)oc1NCCCN1CCOCC1 | 11% | -6%
CCOc1ccccc1OCC(=O)Nc1ccc(Cl)cc1Cl | 6% | 3%
CC1CCN(c2ccc(/C=N\Nc3nncn3N)cc2[N+](=O)[O-])CC1 | 25µM* | -9%
O=S(=O)(Nc1ccc2c(c1)nc1n2CCN(Cc2ccccc2)C1)c1ccccc1 | ? | -5%
CCOC(=O)c1[nH]c(C)c(CCC(=O)NCc2ccc(CC)cc2)c1C | -11% | 0%
COc1ccc(-c2cc(-c3cccs3)c(C#N)c(SCC(=O)NCc3ccco3)n2)cc1 | 7.9µM* | -7%
Cc1cc2cc(CNC(=O)c3ccc4c(c3)OCO4)ccc2n1C | 20µM* | -2%
COc1ccc(NC(=O)C(c2ccccc2)N(C)C(=O)/C=C\c2ccc3c(c2)OCO3)cc1 (stereo not given) | -13% | -6%
CCOC(=O)c1c(C2COc3ccccc3O2)csc1N (stereo not given) | -6% | -7%
